PMC7862700, “An all-to-all approach to the identification of sequence-specific readers for epigenetic DNA modifications on cytosine”

molecular target: T1, ELF5 (Homo sapiens, UniProt Q9UKW6-2 1-255); experiment: DAPPL (digital affinity profiling via proximity ligation, sequencing); 10 mM Tris-HCl pH 7.5, 50 mM NaCl, 1 mM DTT, 4% glycerol, room temperature, 30 min; GST-TFs on glutathione beads, 16-mer random dsDNA library, 0.1% formaldehyde crosslink after washing; high values mean tight binding; conditions: protein: recombinant; tags: N-terminal GST; dsDNA, one strand shown
T1 sequence: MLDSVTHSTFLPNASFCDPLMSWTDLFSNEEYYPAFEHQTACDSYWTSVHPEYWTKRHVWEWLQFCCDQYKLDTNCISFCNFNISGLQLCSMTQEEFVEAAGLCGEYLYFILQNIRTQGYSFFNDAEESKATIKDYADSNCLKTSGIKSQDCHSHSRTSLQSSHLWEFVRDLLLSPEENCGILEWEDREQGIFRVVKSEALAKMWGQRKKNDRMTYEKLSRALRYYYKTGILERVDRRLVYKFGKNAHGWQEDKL
Procedure, shortened: (§1)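 Binding signal is defined as a hexamer's read frequency for one factor over its frequency for the tag-only sample. To obtain reads, GST-fused human transcription factors were expressed in yeast, captured on glutathione beads, barcoded with DNA and pooled with that sample. Pools met 200 nmole of a 16-mer random double-stranded DNA library in Tris/NaCl/DTT/glycerol buffer for 30 min at room temperature before washing, 0.1% formaldehyde crosslinking, proximity ligation (BsaI/T4 ligase, 1 h, 37 °C), PCR and Illumina NextSeq500 sequencing.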

Sequence | binding signal
TATGGT | 1.24 fold enrichment (6-mer frequency, TF over GST control)
TTGACC | 1.37 fold enrichment (6-mer frequency, TF over GST control)
ATGTCC | 1.65 fold enrichment (6-mer frequency, TF over GST control)
AACTTC | 3.55 fold enrichment (6-mer frequency, TF over GST control)
CTAAGC | 1.07 fold enrichment (6-mer frequency, TF over GST control)
ACAACT | 1.36 fold enrichment (6-mer frequency, TF over GST control)
CGACTA | 1.34 fold enrichment (6-mer frequency, TF over GST control)
GACCTG | 1.21 fold enrichment (6-mer frequency, TF over GST control)
GGTACT | 1.28 fold enrichment (6-mer frequency, TF over GST control)
GGGCTT | 1.16 fold enrichment (6-mer frequency, TF over GST control)
ACTGGC | 1.04 fold enrichment (6-mer frequency, TF over GST control)
TCTCAA | 1.15 fold enrichment (6-mer frequency, TF over GST control)
AAAAGA | 1.13 fold enrichment (6-mer frequency, TF over GST control)
CATCCG | 2.53 fold enrichment (6-mer frequency, TF over GST control)
AAGCGC | 1.13 fold enrichment (6-mer frequency, TF over GST control)
AGGAAA | 2.19 fold enrichment (6-mer frequency, TF over GST control)
TGCACG | 1.02 fold enrichment (6-mer frequency, TF over GST control)
GTCTTA | 1.18 fold enrichment (6-mer frequency, TF over GST control)
AAACGG | 1.25 fold enrichment (6-mer frequency, TF over GST control)
CGCTCC | 1.23 fold enrichment (6-mer frequency, TF over GST control)

Sequence | binding signal
CCTTTG | 1.31 fold enrichment (6-mer frequency, TF over GST control)
GTGTTT | 1.23 fold enrichment (6-mer frequency, TF over GST control)
GCCTCA | 1.15 fold enrichment (6-mer frequency, TF over GST control)
TTGCAA | 1.12 fold enrichment (6-mer frequency, TF over GST control)
TGCGAA | 1.13 fold enrichment (6-mer frequency, TF over GST control)
GAAATT | 1.51 fold enrichment (6-mer frequency, TF over GST control)
TAAACA | 1.22 fold enrichment (6-mer frequency, TF over GST control)
GTACAC | 1.2 fold enrichment (6-mer frequency, TF over GST control)
TACATT | 1.22 fold enrichment (6-mer frequency, TF over GST control)
TGGTTC | 1.41 fold enrichment (6-mer frequency, TF over GST control)
CAACAT | 1.16 fold enrichment (6-mer frequency, TF over GST control)
AAGTCA | 1.21 fold enrichment (6-mer frequency, TF over GST control)
TCTCCG | 1.56 fold enrichment (6-mer frequency, TF over GST control)
CTGGGT | 1.07 fold enrichment (6-mer frequency, TF over GST control)
TACAAA | 1.13 fold enrichment (6-mer frequency, TF over GST control)
CAAGCA | 1.11 fold enrichment (6-mer frequency, TF over GST control)
CTTTCT | 1.5 fold enrichment (6-mer frequency, TF over GST control)
ATTAAC | 1.23 fold enrichment (6-mer frequency, TF over GST control)
TTGCGC | 1.03 fold enrichment (6-mer frequency, TF over GST control)
TGATGT | 1.23 fold enrichment (6-mer frequency, TF over GST control)

molecular target: T2, ETV3 (Homo sapiens, UniProt P41162-2 1-143); experiment: as above; conditions: protein: recombinant; tags: N-terminal GST; dsDNA, one strand shown
T2 sequence: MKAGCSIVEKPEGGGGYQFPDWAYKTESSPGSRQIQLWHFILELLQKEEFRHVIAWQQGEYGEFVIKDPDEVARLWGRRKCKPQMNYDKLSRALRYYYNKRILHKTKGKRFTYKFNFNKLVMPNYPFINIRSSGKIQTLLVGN
Procedure, shortened: as §1

Sequence | binding signal
TATGGT | 1.34 fold enrichment (6-mer frequency, TF over GST control)
TTGACC | 1.44 fold enrichment (6-mer frequency, TF over GST control)
ATGTCC | 1.8 fold enrichment (6-mer frequency, TF over GST control)
AACTTC | 2.57 fold enrichment (6-mer frequency, TF over GST control)
CTAAGC | 1.07 fold enrichment (6-mer frequency, TF over GST control)
ACAACT | 1.35 fold enrichment (6-mer frequency, TF over GST control)
CGACTA | 1.21 fold enrichment (6-mer frequency, TF over GST control)
GACCTG | 1.17 fold enrichment (6-mer frequency, TF over GST control)
GGTACT | 1.24 fold enrichment (6-mer frequency, TF over GST control)
GGGCTT | 1.19 fold enrichment (6-mer frequency, TF over GST control)
ACTGGC | 1.07 fold enrichment (6-mer frequency, TF over GST control)
TCTCAA | 1.3 fold enrichment (6-mer frequency, TF over GST control)
AAAAGA | 1.07 fold enrichment (6-mer frequency, TF over GST control)
CATCCG | 2.43 fold enrichment (6-mer frequency, TF over GST control)
AAGCGC | 1.29 fold enrichment (6-mer frequency, TF over GST control)
AGGAAA | 1.52 fold enrichment (6-mer frequency, TF over GST control)
TGCACG | 1.13 fold enrichment (6-mer frequency, TF over GST control)
GTCTTA | 1.23 fold enrichment (6-mer frequency, TF over GST control)
AAACGG | 1.26 fold enrichment (6-mer frequency, TF over GST control)
CGCTCC | 1.19 fold enrichment (6-mer frequency, TF over GST control)
